From PubChem BioAssay (Tox21)
Several values for one entry are separate records, joined by “and”; a condition that tells them apart may be missing. Identical values can stand only once. Inconclusive results are not listed. Where a call stands in place of a potency, no number is given. Where a structure was tested more than once in an assay, its records may differ in their call. Activity calls are given as the source filed them. Unless noted, the call rests on the fitted dose curve; in most records, active means well fitted curve in the direction sought with a large enough effect in the repeat runs; inconclusive means weak or mixed curves; inactive means no such curve, though single readings can be large; an effect the other way counts as inactive or inconclusive.

How the values were obtained:
[1] = qHTS assay to identify small molecule antagonists of the thyroid receptor (TR) signaling pathway - cell viability counter screen (AID 743064); further: nearly all actives have a fitted effect of over 50% in size
Procedure, shortened: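 Viability of T3-stimulated (1 nM final) GH3.TRE-Luc cells is measured by CellTiter-Fluor fluorescence after 23.5 h compound exposure at 37 °C plus 30 min reagent incubation.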

[2] = qHTS assay to identify small molecule antagonists of the thyroid receptor (TR) signaling pathway (AID 743065); further: series mostly up to about 70 µM; nearly all actives have a fitted effect of over 55% in size
Procedure, shortened: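 GH3.TRE-Luc rat pituitary cells (two TREs driving luciferase) were dosed with compound, then stimulated with 1 nM T3 (final) for 23.5 h at 37 C. ONE-Glo luminescence was the read-out, with CellTiter-Fluor fluorescence as the cytotoxicity counter-screen.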

[3] = test system: thyroid hormone receptor (rat, GH3 cells); assay: qHTS assay to identify small molecule agonists of the thyroid receptor (TR) signaling pathway (AID 743066; calls by dose curve)
[4] = biological target: Estrogen receptor (Homo sapiens) (UniProt P03372); assay: qHTS assay to identify small molecule antagonists of the estrogen receptor alpha (ER-alpha) signaling pathway (AID 743069; active means well fitted curve in the direction sought with a large enough effect in the signal ratio in the repeat runs, not every such curve was filed as active; the % refers to the signal ratio)
Sequence of Estrogen receptor (Homo sapiens) (P03372 whole entry, looked up): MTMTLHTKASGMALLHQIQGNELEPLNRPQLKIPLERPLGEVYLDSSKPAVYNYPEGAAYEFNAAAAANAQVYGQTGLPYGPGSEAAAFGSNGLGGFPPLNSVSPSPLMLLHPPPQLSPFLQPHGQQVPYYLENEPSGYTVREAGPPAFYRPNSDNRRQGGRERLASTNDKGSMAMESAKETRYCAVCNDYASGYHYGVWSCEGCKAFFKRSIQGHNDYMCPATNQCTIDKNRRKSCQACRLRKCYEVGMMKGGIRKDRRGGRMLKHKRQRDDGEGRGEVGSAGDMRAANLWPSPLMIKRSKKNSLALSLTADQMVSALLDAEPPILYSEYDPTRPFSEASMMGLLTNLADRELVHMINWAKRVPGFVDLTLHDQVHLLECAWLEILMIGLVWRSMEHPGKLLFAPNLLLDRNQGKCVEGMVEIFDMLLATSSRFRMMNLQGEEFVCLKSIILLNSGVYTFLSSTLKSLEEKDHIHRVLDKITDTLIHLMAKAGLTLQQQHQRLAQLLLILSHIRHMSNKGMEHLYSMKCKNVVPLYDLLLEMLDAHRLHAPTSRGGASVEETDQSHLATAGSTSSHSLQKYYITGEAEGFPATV
Procedure, shortened: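 In this cell-based reporter format, GripTite HEK293 cells harbouring ER-alpha-UAS-bla were grown overnight with 2% charcoal-stripped FBS, dosed with DMSO-dissolved compounds, then challenged with 17beta-estradiol. After 18 hr at 37C, beta-lactamase activity was detected by FRET fluorescence.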

[5] = qHTS assay to identify small molecule antagonists of the estrogen receptor alpha (ER-alpha) signaling pathway - cell viability counter screen (AID 743074; calls by dose curve; further: nearly all actives have a fitted effect of over 45% in size)
[6] = biological target: Estrogen receptor (Homo sapiens) (UniProt P03372); assay: qHTS assay to identify small molecule agonists of the estrogen receptor alpha (ER-alpha) signaling pathway (AID 743075; calls by dose curve)
[7] = biological target: Estrogen receptor (Homo sapiens) (UniProt P03372); assay: qHTS assay to identify small molecule agonists of the estrogen receptor alpha (ER-alpha) signaling pathway using the BG1 cell line (AID 743079); further: nearly all actives have a fitted effect of over 20% in size; further: potency means the concentration at half of the fitted maximal effect
[8] = qHTS assay to identify small molecule antagonists of the estrogen receptor alpha (ER-alpha) signaling pathway using the BG1 cell line (AID 743080; calls by dose curve;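 further: BG1 cells stimulated with 17beta-estradiol alongside compound; series mostly up to about 70 µM; nearly all actives have a fitted effect of over 25% in size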)
Procedure, shortened: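 Endogenous full-length ER-alpha in BG1-Luc-4E2 cells drives a stably integrated 4×ERE luciferase gene; compounds were tested against 17beta-estradiol over 21.5 h, with luminescence and multiplexed viability fluorescence recorded.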

[9] = qHTS assay to identify small molecule antagonists of the estrogen receptor alpha (ER-alpha) signaling pathway using the BG1 cell line - cell viability counter screen (AID 743081);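 further: compound given together with 17beta-estradiol as the ER stimulus; series mostly up to about 70 µM; nearly all actives have a fitted effect of over 45% in size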
Aromatase (Homo sapiens) = Aromatase (Homo sapiens) (UniProt P11511); assay: qHTS assay to identify aromatase inhibitors (AID 743083); further: series mostly up to about 70 µM; nearly all actives have a fitted effect of over 55% in size
Sequence of Aromatase (Homo sapiens) (P11511 whole entry, looked up): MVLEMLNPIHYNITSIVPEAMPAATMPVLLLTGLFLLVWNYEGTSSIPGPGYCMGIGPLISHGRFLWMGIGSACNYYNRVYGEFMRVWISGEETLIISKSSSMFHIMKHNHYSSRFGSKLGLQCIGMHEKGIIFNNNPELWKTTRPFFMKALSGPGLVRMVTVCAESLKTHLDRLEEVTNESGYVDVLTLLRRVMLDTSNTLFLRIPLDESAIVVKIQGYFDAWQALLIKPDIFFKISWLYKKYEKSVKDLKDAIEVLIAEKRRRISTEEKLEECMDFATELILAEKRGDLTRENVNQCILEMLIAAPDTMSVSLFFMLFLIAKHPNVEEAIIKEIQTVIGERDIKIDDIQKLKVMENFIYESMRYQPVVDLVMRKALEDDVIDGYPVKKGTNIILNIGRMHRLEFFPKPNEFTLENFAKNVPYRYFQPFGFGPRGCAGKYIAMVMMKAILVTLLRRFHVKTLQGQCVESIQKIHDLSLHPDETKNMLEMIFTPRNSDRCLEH

[10] = qHTS assay to identify aromatase inhibitors - cell viability counter screen (AID 743084);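 further: cells stimulated with testosterone during compound exposure; nearly all actives have a fitted effect of over 55% in size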
[11] = biological target: Aryl hydrocarbon receptor (Homo sapiens) (UniProt P35869); assay: qHTS assay to identify small molecule that activate the aryl hydrocarbon receptor (AhR) signaling pathway (AID 743085); further: nearly all actives have a fitted effect of over 15% in size; further: potency means the concentration at half of the fitted maximal effect;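 on activation: HG2L7.5c1 human HepG2 liver cells with stably integrated DRE-driven firefly reporter; series mostly up to about 70 µM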
Sequence of Aryl hydrocarbon receptor (Homo sapiens) (P35869 whole entry, looked up): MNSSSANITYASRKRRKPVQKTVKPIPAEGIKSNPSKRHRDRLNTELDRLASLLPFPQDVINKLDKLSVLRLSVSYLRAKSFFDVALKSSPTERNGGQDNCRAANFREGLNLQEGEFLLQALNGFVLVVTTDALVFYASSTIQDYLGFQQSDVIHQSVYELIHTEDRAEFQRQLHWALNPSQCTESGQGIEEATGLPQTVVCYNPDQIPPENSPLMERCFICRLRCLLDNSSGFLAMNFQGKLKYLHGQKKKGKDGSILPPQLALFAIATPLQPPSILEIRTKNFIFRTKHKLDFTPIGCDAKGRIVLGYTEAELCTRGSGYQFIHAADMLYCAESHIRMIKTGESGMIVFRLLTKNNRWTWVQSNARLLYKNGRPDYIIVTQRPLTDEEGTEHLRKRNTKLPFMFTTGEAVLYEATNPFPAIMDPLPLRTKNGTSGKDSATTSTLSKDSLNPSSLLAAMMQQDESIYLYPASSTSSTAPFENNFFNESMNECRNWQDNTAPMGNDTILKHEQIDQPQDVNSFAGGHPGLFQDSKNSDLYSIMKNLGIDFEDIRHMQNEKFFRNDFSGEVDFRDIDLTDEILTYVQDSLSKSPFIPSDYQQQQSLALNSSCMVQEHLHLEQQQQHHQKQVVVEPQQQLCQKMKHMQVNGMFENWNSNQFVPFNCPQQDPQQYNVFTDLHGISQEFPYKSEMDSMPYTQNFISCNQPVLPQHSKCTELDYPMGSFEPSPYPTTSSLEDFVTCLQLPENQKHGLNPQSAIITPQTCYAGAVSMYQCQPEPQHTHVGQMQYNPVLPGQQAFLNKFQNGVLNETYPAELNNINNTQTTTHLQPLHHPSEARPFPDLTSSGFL
Procedure, shortened: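 A multiplexed format paired cell viability (CellTiter-Fluor fluorescence) with AhR-dependent luciferase output (ONE-Glo luminescence) in the same wells of HepG2 DRE-luc cells after 24 h compound exposure at 37C.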

[12] = qHTS assay to identify small molecule that activate the aryl hydrocarbon receptor (AhR) signaling pathway - cell viability counter screen (AID 743086);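 further: HepG2 liver cells carrying the AhR DRE luciferase reporter; series mostly up to about 70 µM; nearly all actives have a fitted effect of over 45% in size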
Procedure, shortened: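 HepG2-AhR-luc (HG2L7.5c1) cells, 4000/well, treated 24 h at 37 C with compound; viability measured as CellTiter-Fluor fluorescence after 30 min in the same wells as the luciferase read.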

[13] = biological target: Peroxisome proliferator-activated receptor gamma (Homo sapiens) (UniProt P37231); assay: qHTS assay to identify small molecule agonists of the peroxisome proliferator-activated receptor gamma (PPARg) signaling pathway (AID 743094; active means well fitted activation curve with a large enough effect in the signal ratio in the repeat runs, not every such curve was filed as active; the % refers to the signal ratio)
Sequence of Peroxisome proliferator-activated receptor gamma (Homo sapiens) (P37231 whole entry, looked up): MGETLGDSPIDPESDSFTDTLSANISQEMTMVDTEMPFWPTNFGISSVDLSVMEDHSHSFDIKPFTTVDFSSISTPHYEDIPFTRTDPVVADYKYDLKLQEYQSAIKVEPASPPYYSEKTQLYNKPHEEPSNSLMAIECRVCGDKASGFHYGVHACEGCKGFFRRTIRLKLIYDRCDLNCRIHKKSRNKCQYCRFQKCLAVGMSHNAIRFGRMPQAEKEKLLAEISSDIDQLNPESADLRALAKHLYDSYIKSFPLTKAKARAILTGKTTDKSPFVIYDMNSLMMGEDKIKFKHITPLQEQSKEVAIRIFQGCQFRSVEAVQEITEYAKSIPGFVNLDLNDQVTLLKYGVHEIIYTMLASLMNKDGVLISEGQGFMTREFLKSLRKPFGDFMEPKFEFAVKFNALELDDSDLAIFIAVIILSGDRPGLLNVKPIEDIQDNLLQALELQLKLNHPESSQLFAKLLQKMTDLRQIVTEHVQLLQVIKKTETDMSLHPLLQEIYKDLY
Procedure, shortened: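 Cell-based bla reporter, HEK293H background, PPARg-driven UAS. Pre-incubation 5 h, 37C, 5% CO2. Compound 17 h, 37C. Substrate 1 h RT; fluorescence.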

[14] = biological target: Peroxisome proliferator-activated receptor gamma (Homo sapiens) (UniProt P37231); assay: qHTS assay to identify small molecule antagonists of the peroxisome proliferator-activated receptor gamma (PPARg) signaling pathway (AID 743191; calls by dose curve; further: series mostly up to about 63 µM; nearly all actives have a fitted effect of over 30% in size)
Procedure, shortened: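 GeneBLAzer PPARg UAS-bla HEK293H cells, 5 h post-plating, exposed to compounds 17 h at 37C. LiveBLAzer B/G FRET substrate added for 1 h at room temperature; beta-lactamase reporter read by fluorescence intensity.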

[15] = qHTS assay for small molecule agonists of the antioxidant response element (ARE) signaling pathway (AID 743202; active means well fitted activation curve with a large enough effect in the signal ratio in the repeat runs, not every such curve was filed as active; the % refers to the signal ratio)
Procedure, shortened: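 HepG2 ARE-bla cells; 16 h treatment at 37 C; FRET-based beta-lactamase fluorescence read after 2 h substrate incubation at room temperature.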

[16] = qHTS assay for small molecule activators of the heat shock response signaling pathway - cell viability counter screen (AID 743209); further: nearly all actives have a fitted effect of over 50% in size
Procedure, shortened: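 Same-well multiplex: after 2.5 h room-temperature incubation with LiveBLAzer B/G substrate and fluorescence reading, CellTiter-Glo reagent was added to HSE-bla HeLa cells that had received compound for 5 h at 37 C; luminescence read after 30 min.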

[17] = qHTS assay for small molecule activators of the heat shock response signaling pathway (AID 743210; active means well fitted activation curve with a large enough effect in the signal ratio in the repeat runs, with a control signal flat, not every such curve was filed as active; the % refers to the signal ratio;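 further: HeLa cells with beta-lactamase reporter driven by heat shock elements; series mostly up to about 63 µM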)
Procedure, shortened: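 Following overnight attachment, HSE-bla HeLa cells received test compounds for 5 h at 37 C; beta-lactamase activity was then detected via FRET substrate fluorescence.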

[18] = qHTS assay to identify small molecule antagonists of the peroxisome proliferator-activated receptor gamma (PPARg) signaling pathway - cell viability counter screen (AID 743194); further: nearly all actives have a fitted effect of over 55% in size
Procedure, shortened: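 Cytotoxicity counter screen in PPARg-bla HEK293H cells, same wells as reporter assay. Compounds plus 50 nM rosiglitazone (final) for 17 h at 37 C, then viability read by CellTiter-Glo luminescence.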

[19] = qHTS assay for small molecule agonists of the antioxidant response element (ARE) signaling pathway - cell viability counter screen (AID 743203; calls by dose curve; further: nearly all actives have a fitted effect of over 55% in size)
Procedure, shortened: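 Measured in the same wells as the beta-lactamase ARE reporter, this read-out is CellTiter-Glo luminescence from HepG2 ARE-bla cells given compounds for 16 hrs.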

SMILES	Potency [1]	Potency [2]	Potency [3]	Potency [4]	Potency [5]	Potency [6]	Potency [7]	Potency [8]	Potency [9]	Potency (Aromatase (Homo sapiens))	Potency [10]	Potency [11]	Potency [12]	outcome [13]	outcome [14]	Potency [15]	outcome [16]	outcome [17]	outcome [18]	outcome [19]
O=C(O)CCC(=O)O	inactive	inactive	inactive	inactive	inactive	inactive	inactive	inactive	inactive	inactive	inactive	inactive	inactive	inactive	inactive	inactive	inactive	inactive	–	–
Cc1ccc(C)c(OCCCC(C)(C)C(=O)O)c1	inactive	inactive	inactive	inactive	inactive	inactive	inactive	inactive	inactive	inactive	inactive	inactive and 48.9 µM (active)	inactive	–	–	inactive	inactive	inactive	inactive	inactive
OC(Cn1cncn1)(Cn1cncn1)c1ccc(F)cc1F	inactive	inactive	inactive	inactive	inactive	inactive	inactive	inactive	inactive	–	inactive	–	inactive	inactive	inactive	inactive	inactive	–	–	–
Cc1ccc(S(=O)(=O)NC(=O)NN2CCCCCC2)cc1	inactive	inactive	inactive	inactive	inactive	inactive	inactive and 30.6 µM (active)	inactive	inactive	inactive	inactive	inactive	inactive	inactive	inactive	inactive	inactive	inactive	–	–
CC(C)(Oc1ccc(C2CC2(Cl)Cl)cc1)C(=O)O (stereo not drawn)	inactive	inactive	inactive	inactive	inactive	inactive	inactive	inactive	inactive	inactive	inactive	inactive	inactive	–	inactive	inactive	inactive	inactive	inactive	inactive
CC(O)CO (stereo not drawn)	inactive	inactive	inactive	inactive	inactive	inactive	inactive	inactive	inactive	inactive	inactive	inactive	inactive	inactive	inactive	inactive	inactive	inactive	–	–
CC1(C)[C@@H]2CC[C@@]1(C)C(=O)C2	inactive	inactive	inactive	inactive	inactive	inactive	inactive	inactive	inactive	inactive	inactive	inactive	inactive	–	–	inactive	inactive	inactive	–	inactive
CCCNC(=O)NS(=O)(=O)c1ccc(Cl)cc1	inactive	inactive	inactive	inactive	inactive	inactive	inactive	inactive	inactive	inactive	inactive	inactive	inactive	inactive	inactive	inactive	inactive	inactive	inactive	inactive
O=c1ccc2ccccc2o1	inactive	inactive	inactive	inactive	inactive	inactive	18.8 µM (active) and inactive	inactive	inactive	inactive	inactive	inactive	inactive	inactive	inactive	inactive	inactive	inactive	–	inactive
NS(=O)(=O)c1cc(C(=O)O)c(NCc2ccco2)cc1Cl	inactive	inactive	inactive	inactive	inactive	inactive	15 µM (active)	inactive	inactive	–	inactive	–	inactive	inactive	–	inactive	inactive	inactive	inactive	–
Cc1cc(=O)[nH]c(=S)[nH]1	inactive	inactive	inactive	inactive	inactive	inactive	inactive	inactive	inactive	inactive	inactive	inactive	inactive	inactive	inactive	inactive	inactive	inactive	inactive	inactive
Cc1cc(=O)n(-c2ccccc2)n1C	inactive	inactive	inactive	inactive	inactive	inactive	inactive	inactive	inactive	inactive	inactive	inactive	inactive	inactive	inactive	inactive	inactive	–	–	inactive
NNC(=O)c1ccncc1	inactive	inactive	inactive	inactive	inactive	inactive	inactive	inactive	inactive	inactive	inactive	13.3 µM (active)	inactive	inactive	inactive	inactive	inactive	inactive	inactive	–
Cn1cc[nH]c1=S	inactive	inactive	inactive	inactive	inactive	inactive	inactive	inactive	inactive	inactive	inactive	–	inactive	inactive	inactive	inactive	inactive	inactive	–	inactive
